Screening results: PubChem BioAssay, National Center for Advancing Translational Sciences (NCATS)
Cruzain inh Det – qHTS Assay for Promiscuous and Specific Inhibitors of Cruzain (with detergent) | Cruzipain (Trypanosoma cruzi), P25779 | 0.43% of 200,000 active | Potency, µM, usual class: inhibitors | purified cruzain, Z-FR-AMC fluorescence, 0.01% Triton; note: nearly all actives have a fitted effect of over 40% in size
Target sequence (P25779 123-467 limits assumed): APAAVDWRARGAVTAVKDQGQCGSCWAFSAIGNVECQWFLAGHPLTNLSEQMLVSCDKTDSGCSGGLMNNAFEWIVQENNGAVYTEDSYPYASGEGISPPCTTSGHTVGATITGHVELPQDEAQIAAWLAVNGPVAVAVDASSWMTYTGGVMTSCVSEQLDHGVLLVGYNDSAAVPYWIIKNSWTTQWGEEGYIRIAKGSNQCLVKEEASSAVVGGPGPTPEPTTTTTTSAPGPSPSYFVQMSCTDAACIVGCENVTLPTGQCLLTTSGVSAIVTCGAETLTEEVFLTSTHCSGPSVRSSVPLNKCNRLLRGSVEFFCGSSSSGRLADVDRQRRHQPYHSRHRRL
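15 min RT preincubation of 1.5 nM cruzain with compound, then 2 uM Z-FR-AMC added; kinetic AMC fluorescence, 60 s delta. Triton X-100 0.01%, pH 5.5.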
Cruzain noTriton – qHTS Assay for Promiscuous and Specific Inhibitors of Cruzain (without detergent) | Cruzipain (Trypanosoma cruzi), P25779 | AID 1476, 2009 | 2.3% of 200,000 active | purified cruzain, Z-FR-AMC fluorescence, no detergent | Potency, µM, most hits filed as inhibitors; note: nearly all actives have a fitted effect of over 40% in size
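Purified cruzain at 1.5 nM, pre-incubated 15 min with compound at room temperature in 100 mM sodium acetate pH 5.5, 5 mM DTT, 0.00005% Triton X-100. Reaction started with 2 uM Z-FR-AMC; AMC fluorescence increase over 60 s gives rate.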
Large screens that a line does not name were inactive. Hits are enriched below; roughly 2.4% of the tested compounds scored in any of these assays. Calls come from the whole dose curve; as a rule, active = well fitted curve in the direction sought with a large enough effect; inconclusive = small, poorly fitted or top-dose-only effect, or another doubt; inactive = no such curve, though single readings can be large; an effect the other way counts as inactive or inconclusive.

O=C1OC(/C=C/c2ccc(Cl)cc2Cl)=NC/1=C\c1cccs1	Cruzain inh Det inconclusive, Cruzain noTriton 25µM
Cc1ccc(C(=O)NCC(=O)OCC(=O)c2ccc3c(c2)OCCO3)cc1C	Cruzain inh Det 13µM, Cruzain noTriton 13µM
COc1cccc(CN2c3ccccc3-c3nc(SCC(=O)Nc4cccc(C)c4)ncc3S2(=O)=O)c1	Cruzain noTriton inconclusive
O=C(Nc1nc(-c2ccc(Cl)s2)cs1)c1ccccc1	none
COc1ccccc1[C@H]1C(c2ccccc2)=NN(c2ccccc2)[C@@H]1CO	Cruzain noTriton inconclusive
COc1ccccc1NC(=O)C1=C(C)Nc2nc(SCC(=O)c3ccc(C)cc3)nn2C1c1ccc(F)cc1 (stereo not given)	none
COc1ccc(Nc2ccc3cc(S(=O)(=O)N4CCCC4)ccc3n2)cc1OC	none
COc1ccc(S(=O)(=O)Nc2ccc3c(c2)sc(=O)n3C)cc1Cl	none
CCOC(=O)c1c(C)[nH]c(CCC(=O)NCCCN2CCN(c3ccccc3F)CC2)c1C	none
O=C(Nc1ccc(CN2CCOCC2)cc1)c1ccc(-c2cc(Cl)ccc2Cl)o1	Cruzain noTriton 25µM
COCCn1c(SCC(=O)Nc2ccc3c(c2)OCCO3)nc2c(c1=O)SC(C)C2 (stereo not given)	none
CN(C(=O)c1cc2c(s1)-c1ccc(Cl)cc1SC2)c1cccc(C(F)(F)F)c1	none
Cc1ccc(O)c(C(=O)c2cnc3onc(-c4ccc(F)cc4)c3c2)c1	Cruzain noTriton 13µM
CC(C)CN(C#N)c1nc(N2CCOCC2)nc(N2CCOCC2)n1	none
Nc1nonc1-c1nc2ccccc2n1Cc1ccccc1	none
Cc1cc(C(=O)N2CCN(c3ccccc3)CC2)c2c(C)nn(-c3cccc(F)c3)c2n1	none
COC(=O)c1c(NC(=O)c2ccccc2N(C)S(=O)(=O)c2ccccc2)sc2c1CCCC2	Cruzain noTriton 25.1µM
O=C(CSc1nc2c([nH]c3ccccc32)c(=O)n1-c1ccc(F)cc1)Nc1ccc2c(c1)OCO2	none
Cc1ccc2c(c1)sc1nc(=O)n(-c3ccc(Cl)cc3)c(=O)n12	none
CN(C(=O)CSc1nc2ccccc2n1Cc1cccc(C(F)(F)F)c1)c1ccccc1	Cruzain noTriton inconclusive
Oc1ccc2ccccc2c1/C=N/n1cnnc1	none
Cc1cccc(NC(=O)CSc2nc3ccc(NC(=O)COc4ccc(Cl)cc4)cc3s2)c1	Cruzain noTriton 7.9µM
Cc1cc(/C=C2/C(=O)NN(c3ccccc3)C2=O)c(C)n1-c1cccc(O)c1	Cruzain noTriton 25µM
COc1ccc(CC(=O)Nc2nc(-c3cccc([N+](=O)[O-])c3)cs2)cc1	Cruzain noTriton 20µM
Nc1ccc(C(=O)OCC(=O)N2CCc3ccccc3C2)cc1[N+](=O)[O-]	Cruzain noTriton 31.6µM
CC(C)c1nccn1Cc1ccc(Cl)cc1Cl	none
CC(C)(C)c1ccc(-c2nnc(SCC(=O)c3ccc4c(c3)OCCO4)o2)cc1	none
Cc1cccc(NC(=O)CSc2nc(=O)n(Cc3ccccn3)c3c2CCC3)c1C	none
COc1ccc(-c2nc3ccccc3n3c(-c4ccc(OC)cc4)c4c(=O)n(C)c(=O)n(C)c4c23)cc1	none
COc1ccc2[nH]cc(CCNc3ncncc3-c3ccc(N(C)C)cc3)c2c1	none
C=CCn1c(SCC(=O)N2CCCC2)nc2scc(-c3cccs3)c2c1=O	none
CCOC(=O)c1c(-c2ccc(C)cc2)csc1NC(=O)c1cc(=O)c2cc(Cl)ccc2o1	none
COc1cccc(CNC(=O)c2nc(Cn3nc(C)c(Br)c3C)no2)c1	none
CCOC(=O)CSc1nc2sc(C)c(C)c2c(=O)n1N	none
CCOC(=O)c1ccc(NC(=O)CC2S/C(=N/N=C/c3c[nH]c4ccccc34)NC2=O)cc1 (stereo not given)	Cruzain noTriton inconclusive
N/N=c1\sc2ccccc2n1-c1ccccc1	Cruzain noTriton 16µM
Cc1ccc2nc(-c3ccc(NC(=O)CSc4ccccc4)cc3)[nH]c2c1	Cruzain inh Det 10µM, Cruzain noTriton inconclusive
